Shown are actives, neighbours in structure and some others; about 0.9% of the full set was active somewhere.
RECQ1 helicase = RECQ1 (human) helicase inhibition. P46063. RECQ1 DNA unwinding, red fluorescence kinetic read. Potency, µM (highest dose often 57.3 µM), hits mostly inhibitors. actives 0.54% (n = 240,000); further: nearly all actives have a fitted effect of over 30% in size
Target sequence (P46063 whole entry, looked up): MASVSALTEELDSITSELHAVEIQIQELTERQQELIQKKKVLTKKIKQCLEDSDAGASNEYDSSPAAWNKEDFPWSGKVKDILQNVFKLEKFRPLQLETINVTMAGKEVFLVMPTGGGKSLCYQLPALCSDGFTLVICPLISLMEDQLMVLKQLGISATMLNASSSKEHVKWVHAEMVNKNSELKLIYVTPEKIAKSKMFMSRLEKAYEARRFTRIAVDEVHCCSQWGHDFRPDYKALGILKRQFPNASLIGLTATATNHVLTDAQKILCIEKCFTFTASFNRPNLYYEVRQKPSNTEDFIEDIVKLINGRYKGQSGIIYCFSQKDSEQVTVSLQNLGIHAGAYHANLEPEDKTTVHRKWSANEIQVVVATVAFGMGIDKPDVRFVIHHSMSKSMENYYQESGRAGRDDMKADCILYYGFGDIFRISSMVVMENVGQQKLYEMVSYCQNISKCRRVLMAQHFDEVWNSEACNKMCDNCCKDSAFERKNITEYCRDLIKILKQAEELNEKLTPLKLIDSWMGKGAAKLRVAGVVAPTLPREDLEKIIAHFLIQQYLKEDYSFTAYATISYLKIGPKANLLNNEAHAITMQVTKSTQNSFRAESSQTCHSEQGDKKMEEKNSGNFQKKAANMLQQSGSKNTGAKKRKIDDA
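RECQ1T1 50 nM; forked duplex (20 bp + 30-nt ss tails) 200 nM, ATP 2 mM final; pH 8.0, 2 mM MgCl2, 2.5 ug/ml poly(dI-dC); 15 min compound preincubation; discontinuous kinetic read over 2 h at RT.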
RGS12 GoLoco inh = RGS12 GoLoco-Gai1 interaction inhibition; AID 880; P63096; Gai1:RGS12 GoLoco peptide FP, rhodamine, 10 min; actives 0.44% (n = 230,000); Potency, µM (titrated, usually from 61.6 µM), hits mostly inhibitors; active means well fitted inhibition curve with a large enough effect, not every such curve was filed as active; inactive means no such curve, though single readings can be large or run the other way; further: nearly all actives have a fitted effect of over 30% in size
APE1 inh = inhibitors of human APE1 endonuclease. P27695. recombinant APE1, TAMRA/BHQ-2 abasic DNA cleavage fluorescence. Potency, µM (top dose mostly 65.8 µM), actives largely listed as inhibitors. actives 0.35% (n = 350,000); further: nearly all actives have a fitted effect of over 55% in size
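Measures dequenching upon AP-site incision of a 5'-TAMRA/3'-BHQ-2 THF-containing duplex, 50 nM; human APE1 0.75 nM after 15 min room-temperature exposure to compound; kinetic three-point read at one-minute spacing.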
TexasRed fluor = alters Texas Red total fluorescence, flagging assay interference. TRb/SRC2 Texas Red total fluorescence interference. Potency, µM (highest dose often 106 µM). actives 0.29% (n = 280,000); active means well fitted curve in either direction with a large enough effect; inconclusive means small, poorly fitted or top-dose-only effect
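Flags fluorescent or light-absorbing compounds by total fluorescence, S + 2P, at 555 nm excitation and 632 nm emission. Mixture: 20 nM Texas Red SRC2 peptide, 0.6 uM human TRb LBD, 1 uM T3, 5% DMSO; compound exposure 5 h at ambient temperature.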
TRb-SRC2 inh = TRbeta-SRC2 interaction inhibition. TRbeta-SRC2 peptide binding, fluorescence polarization; receptor liganded with 1 µM T3. actives 0.065% (n = 280,000). P10828. AID 1469. Potency, µM (highest dose often 106 µM), hits mostly inhibitors; further: nearly all actives have a fitted effect of over 50% in size
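Polarization signal, normalized between peptide-alone and full complex controls, measured compound effects on T3-liganded human TRb LBD (0.6 uM) binding 20 nM Texas Red SRC2 peptide after 5 hr.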
BLM helicase inh = inhibitors of human Bloom syndrome helicase BLM; P54132; recombinant BLM DNA unwinding, fluorescence dequenching; Potency, µM (series often up to 56.1 µM), usual class: inhibitors; actives 0.2% (n = 350,000); further: nearly all actives have a fitted effect of over 35% in size
Each line names hits and unclear results; the compound was inactive in the other large screens; ! = a repeat was not active; [ ] = another dose, or the depositor's remark. Unless noted, the call rests on the fitted dose curve; in most records, active means well fitted curve in the direction sought with a large enough effect; inconclusive means small, poorly fitted or top-dose-only effect, or another doubt; inactive means no such curve, though single readings can be large; an effect the other way counts as inactive or inconclusive.

O=C1C(Cl)=C(Nc2ccc3cn[nH]c3c2)C(=O)c2ccccc21	RGS12 GoLoco inh 7.9µM
CC1=c2c(oc3cc(O)c(Nc4c(C)cc(O)cc4O)c(C)c23)=CC(=O)C1=Nc1c(C)cc(O)cc1O	RGS12 GoLoco inh 3.2µM (no result: RECQ1 helicase, APE1 inh, TexasRed fluor, TRb-SRC2 inh, BLM helicase inh)
C[C@H]1c2cccc(O)c2C(=O)C2C(=O)C3(O)C(=O)C(C(N)=O)C(=O)[C@@H](N(C)C)[C@@H]3[C@@H](O)[C@@H]21 (stereo partly specified)	none (no result: RECQ1 helicase, RGS12 GoLoco inh, TexasRed fluor, TRb-SRC2 inh, BLM helicase inh)
C/C(=N\NC(=O)c1cc(-c2cccnc2)nc2ccccc12)c1ccccc1O	TexasRed fluor 3.2µM[quencher]
Cc1cnc(C(=O)Nc2ccc(C)c(S(=O)(=O)N(C)C)c2)cn1	TexasRed fluor 35µM[quencher]
CCCNc1c(F)c(F)c2c(C)c3ccccc3nc2c1F	RGS12 GoLoco inh 28µM
COCCn1cnnc1SCC(=O)Nc1sc2c(c1C#N)CCC2	none (no result: RECQ1 helicase, RGS12 GoLoco inh, TexasRed fluor, TRb-SRC2 inh, BLM helicase inh)
CCOC(=O)C1CN(S(=O)(=O)c2ccccc2)c2cc(S(=O)(=O)CC)ccc2O1 (stereo unspecified)	none
O=CN/C=C/c1cc(O)ccc1O	APE1 inh 10µM
Cc1nn(C)c2c1c(C(F)(F)F)cc(=O)n2CC(=O)N1CCC(C)CC1	none (no result: RECQ1 helicase, RGS12 GoLoco inh, APE1 inh)
NCCC[C@@H](CC(=O)N[C@@H]1CCNC[C@H]1C(=O)N[C@H](CC(=O)N[C@@H](CCC(=O)O)CC(=O)O)Cc1ccccc1)NC(=O)C[C@H](CO)NC(=O)[C@@H]1CNCC[C@H]1N	BLM helicase inh 22µM
O=C(NCc1ccc(-c2nc3ccccc3s2)cc1)c1ccco1	TexasRed fluor 0.0006µM[quencher]
O=C1CC(c2ccc(Br)cc2)c2c(ccc3ccccc23)N1 (stereo unspecified)	none (no result: RECQ1 helicase, RGS12 GoLoco inh, APE1 inh)
Cc1cccc(NC(=O)CSc2nnc(-c3ccco3)c(-c3ccco3)n2)c1	APE1 inh inconclusive, BLM helicase inh inconclusive
C/C(=N\N1CCN(c2ccccc2)CC1)c1cccs1	none
CCCN1CCC(=O)N(C(CSc2ccc(OC)cc2)c2ccccc2)CC1 (stereo unspecified)	none (no result: RGS12 GoLoco inh)
C[C@H]1Cc2c(-c3ccccc3)nc3c(c2CO1)CN(C(=O)NCc1ccco1)CC3	none
CCOc1ccc(CCNC(=O)C2CCN(c3ncnc4c3nc3n4CCCCC3)CC2)cc1	TexasRed fluor 22µM[quencher] (no result: RECQ1 helicase, RGS12 GoLoco inh, APE1 inh)
CC(=O)Nc1ccc(C(=O)/C=C/c2ccco2)cc1	none
CC(=O)N[C@@H](CC(=O)O)C(=O)N[C@@H](CCC(=O)O)C(=O)O	RECQ1 helicase inconclusive, APE1 inh 3.5µM!
Cc1oc(-c2ccccc2F)nc1CSCC(=O)NCCc1ccccc1	TexasRed fluor 0.13µM[quencher] (no result: RECQ1 helicase, RGS12 GoLoco inh, APE1 inh)
COC(=O)c1ccc(NS(=O)(=O)c2ccc3[nH]c4c(c3c2)CCCC4)cc1	TexasRed fluor 28µM[quencher] (no result: RECQ1 helicase, RGS12 GoLoco inh, APE1 inh)
COc1cc(NS(=O)(=O)c2ccc(C)cc2)c2ncccc2c1	none
CS[C@@H]1SC[C@H]2C(=O)N(C)C(C(C)C)C(=O)OC[C@@H](NC(=O)c3cnc4ccccc4n3)C(=O)N[C@@H](C)C(=O)N(C)[C@H]1C(=O)N(C)C(C(C)C)C(=O)OC[C@@H](NC(=O)c1cnc3ccccc3n1)C(=O)N[C@@H](C)C(=O)N2C (stereo partly specified)	RECQ1 helicase 10µM, APE1 inh inconclusive (no result: RGS12 GoLoco inh)
O=C(O)c1cccc(-c2ccc(/C=C3/SC(=Nc4ccccc4)N(Cc4cccnc4)C3=O)o2)c1	APE1 inh 7.5µM (no result: RECQ1 helicase, RGS12 GoLoco inh, TexasRed fluor, TRb-SRC2 inh)
O=C1C2CC=C(Cl)CC2C(=O)N1CCCCCCN1C(=O)C2CC=C(Cl)CC2C1=O (stereo unspecified)	RECQ1 helicase 28µM, APE1 inh 32µM, BLM helicase inh inconclusive
C[N+](C)(C)CCCCCC(=O)/C=N/O	RGS12 GoLoco inh 2.5µM
O=C1CC(c2ccccc2)=NN1c1nc(-c2ccccc2)cs1	RECQ1 helicase inconclusive, TexasRed fluor 32µM[quencher], TRb-SRC2 inh inconclusive
CCCCn1c(SCc2ccccc2C)nc2ccsc2c1=O	none (no result: RECQ1 helicase, RGS12 GoLoco inh, APE1 inh)
C[Si](Cl)(Cl)c1ccccc1	none (no result: RECQ1 helicase, RGS12 GoLoco inh, APE1 inh, BLM helicase inh)
CC(C)(C)OC(=O)C[C@@H]1C/C=C\C[C@H](CC(=O)NCCO)C(=O)N2CCC[C@H]2COC1=O	APE1 inh 6.7µM (no result: RECQ1 helicase, RGS12 GoLoco inh, TexasRed fluor, TRb-SRC2 inh, BLM helicase inh)
O=C(c1ncc[nH]1)c1ccco1	none
Cc1ccccc1C(=O)Nc1cccc(NC(=O)c2ccc(C(C)(C)C)cc2)c1	TexasRed fluor 0.16µM[quencher] (no result: RECQ1 helicase, RGS12 GoLoco inh, APE1 inh)
Cc1cccc(C)c1N1C(=O)[C@@H]2C(c3ccccc3Cl)=NO[C@@H]2C1=O	none
CC(=O)Nc1ccc(NC(=O)/C=C/c2cccc(C(F)(F)F)c2)cc1	TexasRed fluor 3.2µM[quencher], TRb-SRC2 inh inconclusive

Screening data as filed in PubChem BioAssay.
